The record followed here is publication PMC7862700, “An all-to-all approach to the identification of sequence-specific readers for epigenetic DNA modifications on cytosine”.

Assay in all cases: DAPPL (digital affinity profiling via proximity ligation, sequencing); 10 mM Tris-HCl pH 7.5, 50 mM NaCl, 1 mM DTT, 4% glycerol, room temperature, 30 min; GST-TFs on glutathione beads, 16-mer random dsDNA library, 0.1% formaldehyde crosslink after washing; high values mean tight binding
In one test the target is T1, FLI1 (Homo sapiens, UniProt Q01543 1-452).
T1 sequence: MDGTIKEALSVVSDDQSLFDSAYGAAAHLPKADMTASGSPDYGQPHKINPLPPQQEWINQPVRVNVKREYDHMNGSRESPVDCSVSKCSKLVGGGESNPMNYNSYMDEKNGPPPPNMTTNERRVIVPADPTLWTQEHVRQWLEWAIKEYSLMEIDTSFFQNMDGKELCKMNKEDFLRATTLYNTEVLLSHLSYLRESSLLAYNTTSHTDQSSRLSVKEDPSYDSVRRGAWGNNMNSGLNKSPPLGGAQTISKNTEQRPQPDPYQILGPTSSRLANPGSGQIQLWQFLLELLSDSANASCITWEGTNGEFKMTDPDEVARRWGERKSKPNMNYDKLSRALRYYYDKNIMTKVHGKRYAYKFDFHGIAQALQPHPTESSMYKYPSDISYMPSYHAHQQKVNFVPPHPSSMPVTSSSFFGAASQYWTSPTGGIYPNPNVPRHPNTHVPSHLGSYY
The settings on record: protein: recombinant; tags: N-terminal GST; dsDNA, one strand shown. The procedure, abridged: (§1)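 Pools were built from human transcription factors expressed in yeast as GST fusions, captured on glutathione beads and DNA-barcoded, along with a tag-only sample. Incubation with 200 nmole of a 16-mer random double-stranded DNA library lasted 30 min at room temperature in Tris/NaCl/DTT/glycerol buffer, and was followed by washing, 0.1% formaldehyde crosslinking, proximity ligation, PCR amplification and Illumina NextSeq500 sequencing. Binding signal is the quotient of each hexamer's read frequency for a factor and its frequency for the tag-only sample.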

Another test concerns the target T2, ELK1 (Homo sapiens, UniProt P19419 1-428).
T2 sequence: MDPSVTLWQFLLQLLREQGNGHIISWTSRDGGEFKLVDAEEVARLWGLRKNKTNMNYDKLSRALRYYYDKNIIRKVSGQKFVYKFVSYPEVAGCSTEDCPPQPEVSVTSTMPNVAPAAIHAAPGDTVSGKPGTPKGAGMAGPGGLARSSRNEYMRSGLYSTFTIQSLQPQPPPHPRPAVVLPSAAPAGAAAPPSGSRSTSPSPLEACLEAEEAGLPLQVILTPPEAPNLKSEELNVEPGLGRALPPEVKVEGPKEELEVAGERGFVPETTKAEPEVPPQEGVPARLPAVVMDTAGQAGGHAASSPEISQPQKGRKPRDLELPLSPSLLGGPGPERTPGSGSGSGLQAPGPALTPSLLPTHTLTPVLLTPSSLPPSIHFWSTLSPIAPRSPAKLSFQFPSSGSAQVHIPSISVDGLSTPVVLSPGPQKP
The settings on record: protein: recombinant; tags: N-terminal GST; dsDNA, one strand shown. The procedure, abridged: as §1

The next test addresses T3, GABPA (Homo sapiens, UniProt Q06546 1-454).
T3 sequence: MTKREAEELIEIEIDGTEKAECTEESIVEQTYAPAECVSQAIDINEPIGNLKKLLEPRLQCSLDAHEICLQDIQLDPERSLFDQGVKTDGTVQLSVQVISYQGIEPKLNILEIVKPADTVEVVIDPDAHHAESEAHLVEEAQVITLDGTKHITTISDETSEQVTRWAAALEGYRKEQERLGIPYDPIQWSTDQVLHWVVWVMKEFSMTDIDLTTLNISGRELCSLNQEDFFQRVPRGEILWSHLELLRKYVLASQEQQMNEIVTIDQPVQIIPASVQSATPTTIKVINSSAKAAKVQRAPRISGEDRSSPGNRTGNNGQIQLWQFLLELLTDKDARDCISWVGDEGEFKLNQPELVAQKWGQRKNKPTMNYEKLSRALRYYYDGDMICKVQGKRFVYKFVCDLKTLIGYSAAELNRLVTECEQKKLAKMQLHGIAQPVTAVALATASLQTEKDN
The settings on record: protein: recombinant; tags: N-terminal GST; dsDNA, one strand shown. The procedure, abridged: as §1

A further test deals with T4, ERG (Homo sapiens, UniProt P11308 1-479).
T4 sequence: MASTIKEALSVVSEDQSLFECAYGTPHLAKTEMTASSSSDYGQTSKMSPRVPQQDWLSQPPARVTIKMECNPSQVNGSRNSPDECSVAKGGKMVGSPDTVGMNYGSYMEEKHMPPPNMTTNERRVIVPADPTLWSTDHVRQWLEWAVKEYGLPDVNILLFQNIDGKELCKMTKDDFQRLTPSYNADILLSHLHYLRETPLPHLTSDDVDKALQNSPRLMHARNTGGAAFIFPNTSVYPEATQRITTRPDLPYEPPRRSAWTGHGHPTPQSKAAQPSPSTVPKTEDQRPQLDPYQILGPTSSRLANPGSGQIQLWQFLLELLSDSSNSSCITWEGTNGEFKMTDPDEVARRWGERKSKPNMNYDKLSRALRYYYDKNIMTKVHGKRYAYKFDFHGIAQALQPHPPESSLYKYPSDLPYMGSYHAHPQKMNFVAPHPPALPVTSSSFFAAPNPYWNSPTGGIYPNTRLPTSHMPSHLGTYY
The settings on record: protein: recombinant; tags: N-terminal GST; dsDNA, one strand shown. The procedure, abridged:
as §1

A further test concerns the target ELF1 (Homo sapiens, UniProt P32519 1-619). The settings on record: protein: recombinant; tags: N-terminal GST; dsDNA, one strand shown. The procedure, abridged:
as §1

A further test deals with T5, EHF (Homo sapiens, UniProt Q9NZC4 1-300).
T5 sequence: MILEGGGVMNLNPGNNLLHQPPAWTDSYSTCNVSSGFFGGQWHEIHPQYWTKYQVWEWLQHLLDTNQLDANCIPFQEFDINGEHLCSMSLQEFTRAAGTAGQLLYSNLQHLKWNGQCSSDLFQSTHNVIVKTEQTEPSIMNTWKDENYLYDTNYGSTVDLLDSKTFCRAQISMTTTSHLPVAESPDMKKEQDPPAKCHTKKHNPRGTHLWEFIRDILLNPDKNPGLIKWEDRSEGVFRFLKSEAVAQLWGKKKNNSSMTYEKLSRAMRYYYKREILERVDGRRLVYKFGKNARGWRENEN
The settings on record: protein: recombinant; tags: N-terminal GST; dsDNA, one strand shown. The procedure, abridged: as §1

In the next test the target is SPI1 (Homo sapiens, UniProt P17947 1-270). The settings on record: protein: recombinant; tags: N-terminal GST; dsDNA, one strand shown. The procedure, abridged: as §1
In the next test the target is SPIB (Homo sapiens, UniProt Q01892 1-262). The settings on record: protein: recombinant; tags: N-terminal GST; dsDNA, one strand shown. The procedure, abridged: as §1
SPIB, sequence (Q01892 whole entry): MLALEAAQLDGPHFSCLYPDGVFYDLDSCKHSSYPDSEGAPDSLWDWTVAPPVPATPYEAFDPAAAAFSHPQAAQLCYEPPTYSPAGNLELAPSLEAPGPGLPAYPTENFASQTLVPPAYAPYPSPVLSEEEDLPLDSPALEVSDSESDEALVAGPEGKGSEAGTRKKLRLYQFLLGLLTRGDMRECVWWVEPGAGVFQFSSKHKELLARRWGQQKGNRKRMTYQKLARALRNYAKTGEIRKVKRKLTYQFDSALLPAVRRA
In the next test the target is T6, ELK3 (Homo sapiens, UniProt P41970 1-407).
T6 sequence: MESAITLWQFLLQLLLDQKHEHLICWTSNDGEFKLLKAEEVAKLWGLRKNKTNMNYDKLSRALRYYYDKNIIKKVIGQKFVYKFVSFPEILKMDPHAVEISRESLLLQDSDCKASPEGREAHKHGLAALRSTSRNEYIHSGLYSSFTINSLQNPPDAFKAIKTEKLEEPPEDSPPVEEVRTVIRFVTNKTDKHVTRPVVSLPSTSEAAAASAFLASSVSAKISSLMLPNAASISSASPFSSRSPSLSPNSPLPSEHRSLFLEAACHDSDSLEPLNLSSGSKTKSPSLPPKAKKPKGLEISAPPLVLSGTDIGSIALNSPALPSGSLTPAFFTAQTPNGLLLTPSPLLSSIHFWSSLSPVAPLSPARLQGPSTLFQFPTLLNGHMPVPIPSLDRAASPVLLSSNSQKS
The settings on record: protein: recombinant; tags: N-terminal GST; dsDNA, one strand shown. The procedure, abridged:
as §1

The target of another test is T7, FEV (Homo sapiens, UniProt Q99581 1-238).
T7 sequence: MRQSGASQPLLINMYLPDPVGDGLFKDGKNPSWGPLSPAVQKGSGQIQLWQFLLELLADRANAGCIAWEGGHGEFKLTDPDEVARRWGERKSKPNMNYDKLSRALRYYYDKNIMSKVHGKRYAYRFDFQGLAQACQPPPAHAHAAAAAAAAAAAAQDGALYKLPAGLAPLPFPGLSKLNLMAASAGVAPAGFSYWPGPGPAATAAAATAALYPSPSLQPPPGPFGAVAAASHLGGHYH
The settings on record: protein: recombinant; tags: N-terminal GST; dsDNA, one strand shown. The procedure, abridged:
as §1

The target in another test is ETV5 (Homo sapiens, UniProt P41161 1-510). The settings on record: protein: recombinant; tags: N-terminal GST; dsDNA, one strand shown. The procedure, abridged:
as §1

The target in the next test is HSF1 (Homo sapiens, UniProt Q00613 1-529). The settings on record: protein: recombinant; tags: N-terminal GST; chain copies: 3; dsDNA, one strand shown. The procedure, abridged: as §1
HSF1, sequence (Q00613 whole entry): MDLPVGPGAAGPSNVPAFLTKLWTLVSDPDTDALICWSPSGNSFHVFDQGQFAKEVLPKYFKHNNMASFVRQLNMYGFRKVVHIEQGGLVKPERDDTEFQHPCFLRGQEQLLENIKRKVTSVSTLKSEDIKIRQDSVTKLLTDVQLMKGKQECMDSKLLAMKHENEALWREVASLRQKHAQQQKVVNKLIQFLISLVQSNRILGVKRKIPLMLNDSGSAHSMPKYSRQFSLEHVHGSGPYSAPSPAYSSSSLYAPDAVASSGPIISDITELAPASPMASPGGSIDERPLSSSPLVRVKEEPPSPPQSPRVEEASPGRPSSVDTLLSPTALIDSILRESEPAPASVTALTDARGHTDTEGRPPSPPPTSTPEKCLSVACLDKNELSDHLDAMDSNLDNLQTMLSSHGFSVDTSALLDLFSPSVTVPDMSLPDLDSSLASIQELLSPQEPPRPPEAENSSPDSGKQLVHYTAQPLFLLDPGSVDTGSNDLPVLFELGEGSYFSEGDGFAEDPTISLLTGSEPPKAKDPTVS
In a further test the target is T8, SPIC (Homo sapiens, UniProt Q8N5J4 1-248).
T8 sequence: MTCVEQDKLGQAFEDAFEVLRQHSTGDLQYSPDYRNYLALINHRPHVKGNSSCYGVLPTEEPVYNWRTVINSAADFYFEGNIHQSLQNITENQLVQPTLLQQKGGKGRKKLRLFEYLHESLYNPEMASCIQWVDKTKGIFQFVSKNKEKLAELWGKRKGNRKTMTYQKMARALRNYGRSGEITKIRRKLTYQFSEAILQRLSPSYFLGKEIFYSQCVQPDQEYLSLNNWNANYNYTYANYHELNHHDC
The settings on record: protein: recombinant; tags: N-terminal GST; dsDNA, one strand shown. The procedure, abridged: as §1

The next test deals with ELF4 (Homo sapiens, UniProt Q99607 1-663). The settings on record: protein: recombinant; tags: N-terminal GST; dsDNA, one strand shown. The procedure, abridged: as §1
ELF4, sequence (Q99607 whole entry): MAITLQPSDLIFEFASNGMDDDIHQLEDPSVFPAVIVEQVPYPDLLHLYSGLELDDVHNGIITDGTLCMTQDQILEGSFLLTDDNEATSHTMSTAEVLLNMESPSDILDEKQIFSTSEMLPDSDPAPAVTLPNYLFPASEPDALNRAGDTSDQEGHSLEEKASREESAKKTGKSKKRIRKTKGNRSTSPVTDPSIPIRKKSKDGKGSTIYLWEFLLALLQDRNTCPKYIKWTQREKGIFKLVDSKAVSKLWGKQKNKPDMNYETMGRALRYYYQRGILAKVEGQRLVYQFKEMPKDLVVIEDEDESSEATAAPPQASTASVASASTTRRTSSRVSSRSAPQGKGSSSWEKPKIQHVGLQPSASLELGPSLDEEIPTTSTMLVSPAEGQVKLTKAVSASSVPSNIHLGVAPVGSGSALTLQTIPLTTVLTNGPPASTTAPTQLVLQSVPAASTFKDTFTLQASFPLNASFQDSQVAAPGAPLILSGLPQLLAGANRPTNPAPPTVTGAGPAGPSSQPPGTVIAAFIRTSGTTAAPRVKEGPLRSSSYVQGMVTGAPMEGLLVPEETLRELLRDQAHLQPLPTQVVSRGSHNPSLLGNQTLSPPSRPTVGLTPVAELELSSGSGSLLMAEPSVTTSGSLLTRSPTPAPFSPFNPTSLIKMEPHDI
The target in a further test is T9, ELK4 (Homo sapiens, UniProt P28324-2 1-405).
T9 sequence: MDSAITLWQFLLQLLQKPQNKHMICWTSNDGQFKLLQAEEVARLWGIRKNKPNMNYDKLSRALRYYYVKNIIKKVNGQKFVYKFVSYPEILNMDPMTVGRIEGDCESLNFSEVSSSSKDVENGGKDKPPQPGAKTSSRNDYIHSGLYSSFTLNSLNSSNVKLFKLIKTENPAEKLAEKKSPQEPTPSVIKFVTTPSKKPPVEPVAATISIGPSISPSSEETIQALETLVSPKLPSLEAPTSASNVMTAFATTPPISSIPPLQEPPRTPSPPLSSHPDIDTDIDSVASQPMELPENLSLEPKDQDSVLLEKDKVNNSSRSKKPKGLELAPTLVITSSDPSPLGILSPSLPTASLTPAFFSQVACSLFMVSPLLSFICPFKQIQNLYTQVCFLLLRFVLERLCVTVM
The settings on record: protein: recombinant; tags: N-terminal GST; dsDNA, one strand shown. The procedure, abridged: as §1

Another test concerns the target T10, ETV2 (Homo sapiens, UniProt O00321 1-342).
T10 sequence: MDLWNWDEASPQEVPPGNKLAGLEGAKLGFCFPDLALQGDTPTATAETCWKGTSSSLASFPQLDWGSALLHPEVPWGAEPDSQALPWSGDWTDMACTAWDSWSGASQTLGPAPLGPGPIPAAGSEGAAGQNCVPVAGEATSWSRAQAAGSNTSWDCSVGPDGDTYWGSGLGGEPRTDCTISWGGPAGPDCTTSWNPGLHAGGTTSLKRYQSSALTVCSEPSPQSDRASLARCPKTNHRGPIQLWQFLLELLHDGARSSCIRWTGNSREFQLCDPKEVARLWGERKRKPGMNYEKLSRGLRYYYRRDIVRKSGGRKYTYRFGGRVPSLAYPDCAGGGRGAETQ
The settings on record: protein: recombinant; tags: N-terminal GST; dsDNA, one strand shown. The procedure, abridged: as §1

The next test concerns the target T11, ELF3 (Homo sapiens, UniProt P78545 1-371).
T11 sequence: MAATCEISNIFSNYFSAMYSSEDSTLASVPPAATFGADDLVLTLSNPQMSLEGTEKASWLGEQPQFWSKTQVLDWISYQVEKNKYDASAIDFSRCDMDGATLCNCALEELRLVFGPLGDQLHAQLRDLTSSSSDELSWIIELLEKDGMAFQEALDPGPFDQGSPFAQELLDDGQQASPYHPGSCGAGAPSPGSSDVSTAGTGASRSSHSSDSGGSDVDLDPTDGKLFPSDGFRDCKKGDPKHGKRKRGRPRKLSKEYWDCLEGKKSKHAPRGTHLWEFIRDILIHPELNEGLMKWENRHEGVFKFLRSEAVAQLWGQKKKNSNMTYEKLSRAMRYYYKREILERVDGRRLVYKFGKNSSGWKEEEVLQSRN
The settings on record: protein: recombinant; tags: N-terminal GST; dsDNA, one strand shown. The procedure, abridged: as §1

A further test concerns the target ETV1 (Homo sapiens, UniProt P50549 1-477). The settings on record: protein: recombinant; tags: N-terminal GST; dsDNA, one strand shown. The procedure, abridged:
as §1

ETV1, sequence (P50549 whole entry): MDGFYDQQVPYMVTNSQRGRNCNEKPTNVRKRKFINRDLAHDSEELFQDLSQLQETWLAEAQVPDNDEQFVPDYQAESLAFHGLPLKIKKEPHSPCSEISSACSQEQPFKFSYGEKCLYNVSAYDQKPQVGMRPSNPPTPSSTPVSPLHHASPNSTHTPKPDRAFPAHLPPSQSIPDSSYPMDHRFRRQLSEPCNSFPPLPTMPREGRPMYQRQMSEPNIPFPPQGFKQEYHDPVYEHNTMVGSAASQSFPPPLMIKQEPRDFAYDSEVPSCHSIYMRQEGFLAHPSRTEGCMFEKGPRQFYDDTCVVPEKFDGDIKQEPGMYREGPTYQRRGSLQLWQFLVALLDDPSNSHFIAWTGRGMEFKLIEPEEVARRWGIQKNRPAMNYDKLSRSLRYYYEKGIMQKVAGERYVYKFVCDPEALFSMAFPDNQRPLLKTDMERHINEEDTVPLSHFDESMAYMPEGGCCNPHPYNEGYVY
ETV5, sequence (P41161 whole entry): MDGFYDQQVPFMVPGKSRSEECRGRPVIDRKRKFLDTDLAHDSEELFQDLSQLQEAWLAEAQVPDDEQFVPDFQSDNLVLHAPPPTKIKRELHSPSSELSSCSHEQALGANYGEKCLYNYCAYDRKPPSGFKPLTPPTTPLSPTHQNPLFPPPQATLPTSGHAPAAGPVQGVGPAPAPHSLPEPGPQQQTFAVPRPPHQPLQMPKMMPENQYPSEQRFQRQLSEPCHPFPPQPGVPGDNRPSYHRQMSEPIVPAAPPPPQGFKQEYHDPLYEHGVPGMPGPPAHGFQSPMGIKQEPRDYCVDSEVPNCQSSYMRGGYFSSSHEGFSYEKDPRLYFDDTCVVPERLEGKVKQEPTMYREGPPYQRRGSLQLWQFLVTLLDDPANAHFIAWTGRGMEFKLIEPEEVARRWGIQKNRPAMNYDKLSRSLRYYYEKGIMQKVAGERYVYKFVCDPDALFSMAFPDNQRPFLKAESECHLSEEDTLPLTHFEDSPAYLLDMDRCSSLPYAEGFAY
ELF1, sequence (P32519 whole entry): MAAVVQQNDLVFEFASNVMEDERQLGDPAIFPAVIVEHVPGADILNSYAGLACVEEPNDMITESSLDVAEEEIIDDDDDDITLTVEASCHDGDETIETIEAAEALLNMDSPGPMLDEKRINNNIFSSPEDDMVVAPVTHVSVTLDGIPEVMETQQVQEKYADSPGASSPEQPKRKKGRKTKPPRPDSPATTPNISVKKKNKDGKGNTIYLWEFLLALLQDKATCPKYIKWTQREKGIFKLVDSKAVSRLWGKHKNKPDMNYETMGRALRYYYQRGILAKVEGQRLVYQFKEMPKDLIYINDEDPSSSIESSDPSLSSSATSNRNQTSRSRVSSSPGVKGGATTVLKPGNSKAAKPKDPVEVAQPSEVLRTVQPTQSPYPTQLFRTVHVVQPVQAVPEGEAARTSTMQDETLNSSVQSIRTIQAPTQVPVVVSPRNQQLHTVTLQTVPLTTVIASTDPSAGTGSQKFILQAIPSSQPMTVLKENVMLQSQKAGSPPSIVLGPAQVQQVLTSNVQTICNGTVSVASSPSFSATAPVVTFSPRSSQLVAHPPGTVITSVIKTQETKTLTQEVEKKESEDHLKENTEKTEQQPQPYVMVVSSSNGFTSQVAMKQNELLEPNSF

Turning to GGAAAA, the binding signal is 1.16 fold enrichment (6-mer frequency, TF over GST control) in the test with FLI1; 1.17 fold enrichment (6-mer frequency, TF over GST control) with ELK1; 1.2 fold enrichment (6-mer frequency, TF over GST control) with GABPA; 1.3 fold enrichment (6-mer frequency, TF over GST control) with ERG; 1.14 fold enrichment (6-mer frequency, TF over GST control) with ELF1; 1.38 fold enrichment (6-mer frequency, TF over GST control) with EHF. The binding signal with SPI1 is 1.2 fold enrichment (6-mer frequency, TF over GST control); with SPIB, 1.35 fold enrichment (6-mer frequency, TF over GST control); in the test with ELK3, 1.22 fold enrichment (6-mer frequency, TF over GST control); with FEV it was 1.2 fold enrichment (6-mer frequency, TF over GST control); with ETV5 it was 1.32 fold enrichment (6-mer frequency, TF over GST control); with HSF1 it was 1.62 fold enrichment (6-mer frequency, TF over GST control). Further, the binding signal in the test with SPIC was 1.29 fold enrichment (6-mer frequency, TF over GST control); in the test with ELF4 it was 1.19 fold enrichment (6-mer frequency, TF over GST control); in the test with ELK4 it was 1.01 fold enrichment (6-mer frequency, TF over GST control); in the test with ETV2, 1.22 fold enrichment (6-mer frequency, TF over GST control); in the test with ELF3, 1.39 fold enrichment (6-mer frequency, TF over GST control); with ETV1 it was 1.27 fold enrichment (6-mer frequency, TF over GST control).
